Measured values published in PubChem BioAssay (Tox21).
Records with an inconclusive call do not appear. Where a call stands in place of a potency, no number is given. Active and inactive are the calls of the source. Calls follow the shape of the dose curve; as a rule, active = well fitted cell-killing curve with a large enough effect in the repeat runs; inconclusive = weak or mixed curves, or effect the other way; inactive = flat fitted curve, though single readings scatter.
Potency is read from the fitted curve at half-maximal effect.

Assay: qHTS assay to identify small molecule antagonists of the estrogen receptor alpha (ER-alpha) signaling pathway using the BG1 cell line in the presence of 0.1 nM 17-beta-estradiol - cell viability counter screen (AID 1259241); also: nearly all actives have a fitted effect of over 40% in size
Conditions: VM7Luc4E2 (BG1) viability, CellTiter-Fluor protease, 22 h, 0.1 nM estradiol agonist added; series mostly up to 92.4 µM
Text: National Center for Advancing Translational Sciences [NCATS]
NIH Chemical Genomics Center [NCGC]
U.S. Environmental Protection Agency [EPA]
National Institutes of Environmental Health Sciences [NIEHS]
National Toxicology Program [NTP]
U.S. Food and Drug Administration [FDA]
Estrogen receptor (ER), a member of the nuclear hormone receptor plays an important role in development, metabolic homeostasis and reproduction. Two subtypes of ER, ER-alpha and ER-beta, have similar expression patterns with some uniqueness in both types. Endocrine disrupting chemicals (EDCs) and their interactions with steroid hormone receptors like ER causes disruption of normal endocrine function. Therefore, it is important to understand the effect of environmental chemicals in ER signaling pathway. For identifying ER antagonists, VM7Luc4E2 cell line was used to screen against Tox21 compound libraries.
VM7Luc4E2 cell line (provided by Denison MS, University of California) endogenously express full-length ER-alpha and is stably transfected with a plasmid containing four estrogen responsive elements (ERE) upstream of a luciferase reporter gene. The current screening for identification of ER-alpha inhibitors against Tox21 compound libraries used lower concentration (0.1 nM) of 17beta-Estradiol as a stimulator. The cytotoxicity of the Tox21 compound libraries against VM7Luc4E2 cell line was tested by measuring live-cell protease activity using CellTiter-Fluor assay in the same wells.
Tox21 Assay Protocol Summary:
VM7Luc4E2 cells were cultured in phenol red free assay medium containing 10% charcoal stripped FBS for 5 days prior to the assay. The cells were dispensed at 4,000 cells/well in 4 uL of assay medium into white wall/solid-bottom 1536-well plates (Corning Life Sciences, Corning, NY) using a Multidrop Combi (ThermoFisher Scientific, Waltham, MA) dispenser. After the assay plates were incubated at 37C and 5% CO2 for 24 hr, 23 nL of compounds dissolved in DMSO, positive controls or DMSO only was transferred to the assay plates by a Pintool station (Kalypsys, San Diego, CA). The transfer of compounds was followed by the addition of 1 uL of 0.1 nM (final concentration) agonist (17beta-Estradiol)/assay medium using a Flying Reagent Dispenser (FRD, Aurora Discovery, San Diego, CA). The plates were incubated at 37C and 5% CO2 for 22 hr. For cytotoxicity assay, 1 uL of CellTiter-Fluor reagent (Promega Corporation, Madison, WI) was added to each well using the FRD and after 30 min incubation at 37C and 5% CO2, The fluorescence intensity was measured using ViewLux plate reader (PerkinElmer, Shelton, CT).
For `CC[C@H](C)C(=O)O[C@H]1C[C@@H](C)C=C2C=C[C@H](C)[C@H](CC[C@@H]3C[C@@H](O)CC(=O)O3)[C@H]21`, the Potency was “inactive”.
For `CC(=O)Nc1cccc(O)c1`, the Potency was “inactive”.
With `CCN(CC)c1ccc(C(=O)c2ccccc2C(=O)O)c(O)c1` the Potency was “inactive”.
In the case of `CSCCC=O`, the Potency is reported as “inactive”.
With `CC(=O)OCC(=O)[C@@]12N=C(C)O[C@@H]1C[C@H]1[C@@H]3CCC4=CC(=O)C=C[C@]4(C)[C@H]3[C@@H](O)C[C@@]12C` the Potency was “inactive”.
With `O=S1(=O)CC=CC1` the Potency was “inactive”.
In the case of `CCCCC(CC)COC(=O)CCCCC(=O)OCC(CC)CCCC` (stereo not given), the Potency is reported as “inactive”.
In the case of `CC(O)COCC(C)O` (stereo not given), the Potency is reported as “inactive”.
With `FC(F)(F)c1ccc(Cl)c(Cl)c1` the Potency was “inactive”.
For `Nc1cc([N+](=O)[O-])ccc1O`, the Potency was 48.6 µM (active).
With `CCCCCCCCCCCCS` the Potency was “inactive”.
With `OCCOCCN1CCN(C2=Nc3ccccc3Sc3ccccc32)CC1` the Potency was “inactive”.
With `CC1=CCC2CC1C2(C)C` (stereo not given) the Potency was “inactive”.
For `COc1ccc(Nc2ccccc2)c(C)c1`, the Potency was “inactive”.
For `NNc1nncc2ccccc12`, the Potency was “inactive”.
In the case of `O=C1CCC(N2C(=O)c3ccccc3C2=O)C(=O)N1` (stereo not given), the Potency is reported as “inactive”.
With `CN(C)CCOCCN(C)C` the Potency was “inactive”.
For `O=[N+]([O-])c1ccc(/C=C/c2ccc([N+](=O)[O-])cc2S(=O)(=O)O)c(S(=O)(=O)O)c1`, the Potency was “inactive”.
With `CC(=O)Nc1ccccc1` the Potency was “inactive”.
In the case of `O=P(OC(CCl)CCl)(OC(CCl)CCl)OC(CCl)CCl`, the Potency is reported as “inactive”.
In the case of `COS(C)(=O)=O`, the Potency is reported as “inactive”.
In the case of `Cc1cc(C)c(C)cc1C`, the Potency is reported as “inactive”.
In the case of `CC1CCC2CC1C2(C)C` (stereo not given), the Potency is reported as “inactive”.
With `CCCC(C)=O` the Potency was “inactive”.
For `OC[C@H]1O[C@@](CO)(O[C@H]2O[C@H](CO)[C@@H](O)[C@H](O)[C@H]2O)[C@@H](O)[C@@H]1O`, the Potency was “inactive”.
With `CCCCCCCCCCCCOCCO` the Potency was “inactive”.
In the case of `C[C@H]1C[C@H]2[C@@H]3CCC4=CC(=O)C=C[C@]4(C)[C@@]3(F)[C@@H](O)C[C@]2(C)[C@@]1(O)C(=O)CO`, the Potency is reported as “inactive”.
For `CC(=O)CC(=O)Nc1ccccc1`, the Potency was “inactive”.
With `CCCCCCCCCC` the Potency was “inactive”.
With `O=C(CC(C(=O)OC1CCCCC1)S(=O)(=O)O)OC1CCCCC1` (stereo not given) the Potency was “inactive”.
In the case of `C=CCNC(N)=S`, the Potency is reported as “inactive”.
For `Cc1cccc(O)c1`, the Potency was “inactive”.
For `OCCOCCOCCO`, the Potency was “inactive”.
With `Cc1ccc2oc(=O)ccc2c1` the Potency was “inactive”.
In the case of `CCc1cccc(C)c1N`, the Potency is reported as “inactive”.
With `Cc1cnc(C(=O)NCCc2ccc(S(=O)(=O)NC(=O)NC3CCCCC3)cc2)cn1` the Potency was “inactive”.
In the case of `CCCCCCCCC/C=C/CC1CC(=O)OC1=O` (stereo not given), the Potency is reported as “inactive”.
In the case of `CN(C)CCC(c1ccccc1)c1ccccn1` (stereo not given), the Potency is reported as “inactive”.
For `CC(C)CC(=O)CC(C)C`, the Potency was “inactive”.
With `CCCCCC1=CCCC1=O` the Potency was “inactive”.
